Results as given in PubChem BioAssay (NCATS).
Records with an inconclusive call do not appear. Unmarked numbers belong to inactive results. The source made the active and inactive calls. Calls follow the shape of the dose curve; as a rule, active = well fitted inhibition curve with a large enough effect; inconclusive = small, poorly fitted or top-dose-only effect; inactive = flat fitted curve, though single readings scatter. *1 amine or outer side, *2 acyl side, *3 side chain or, on linkers, in order; H or OH if unused. Where a SMILES comes first, the peptide text is derived from it. Bridges are numbered along the chain shown (N, C = ends). [ ]: non-standard residue; d: D form. The star is where a group is joined. ξ: configuration not given here. X10 = NC1=NCCC(C(N[*:1])C(=O)[*:2])N1; ΔAla(3-NHCONH2) = NC(=O)NC=C(N)C(=O)O; ξβ3hOrn = NCCCC(N)CC(=O)*; Dap = NC[CH](N)C(=O)O

test system: NIH3T3; assay: Cytotoxic Profiling of Annotated Libraries Using Quantitative High-Throughput Screening (AID 1296008); details: Five cell lines viability, CellTiter-Glo ATP luminescence, 48-72 h; max response: hits give low values; also: nearly all actives have a fitted effect of over 60% in size
In short: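 Compounds were pin-transferred onto cells and incubated 48 or 72 hr at 37 degree Celsius, 95% humidity. CellTiter-Glo was added, plates sat 10 min at room temperature, then ATP-coupled luminescence was imaged as the viability read-out.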
% is scaled to controls: 0 for no effect and ±100 for the full control effect.

Row | SMILES | max response | outcome
1 | CC(C)C[C@@H]1[C@H](c2ccccc2)OC(=O)N1CCCN1CCCCCC1 | -3.61% | –
2 | CCOC(=O)CN1CCCC1=O | – | inactive
3 | CCOC(=O)C(=O)c1csc(NC=O)n1 | 0.793% | –
4 | N[C@@H](Cc1cc(I)c(O)c(I)c1)C(=O)O | -12.4% | –
5 | CCOC(=O)Oc1ccc(CCNC(=O)[C@H](CCSC)NC(C)=O)cc1OC(=O)OCC | – | inactive
6 | C#CC(C)(CC)OC(=O)c1ccccc1C(=O)O (centres undefined) | – | inactive
7 | CCCOc1ccc2c(c1)CC[C@@H]1[C@@H]2CC[C@]2(C)C(OC)CC[C@@H]12 (some centres undefined) | 0.167% | –
8 | CC(C)(C)C1CCC(CC2=C(O)c3ccccc3C(=O)C2=O)CC1 (centres undefined) | -2.94% | –
9 | CN1Cc2cc(C(=O)N3CCC(C4CCNCC4)CC3)ccc2NC(CC(=O)O)C1=O (centres undefined) | -2.76% | –
10 | O=C(O)C1CCC1 | -4.19% | –
11 | NCCCC(N)CC(=O)NCC1NC(=O)C(CO)NC(=O)C(N)CNC(=O)C(C2CCN=C(N)N2)NC(=O)C(=CNC(N)=O)NC1=O (stereo not drawn) (H-[Dap]S[Dap](ξβ3hOrn)[ΔAla(3-NHCONH2)][X10]; lactam 1-C; configuration not given here) | -5.75% | –
12 | Nc1ccc(C(=O)OCC(O)CO)cc1 (centres undefined) | 2.44% | –
13 | Cc1ccccc1C(=O)N1CC/C(=N\OS(=O)(=O)O)c2ccc(Cl)cc21 | -8.25% | –
14 | Cn1cc(S(C)=O)c(=O)c2ccc(F)cc21 (centres undefined) | – | inactive
15 | O=C(CS(=O)Cc1ccco1)NC/C=C\COc1cc(CN2CCCCC2)ccn1 (centres undefined) | -2.51% | –
16 | Cn1c(=O)c2c(ncn2CC(=O)O)n(C)c1=O | – | inactive
17 | Oc1cccc2[nH]ccc12 | -6.12% | –
18 | CC(C)C(=O)Nc1cccc(C2CN3CCSC3=N2)c1 (centres undefined) | -0.0334% | –
19 | CCOC(=O)C(=O)CCCCCCl | – | inactive
20 | CNC[C@H](O)[C@@H](O)[C@H](O)[C@H](O)CO | 1.64% | –

Row | SMILES | max response | outcome
21 | CC(C)CCCC(C)NCCC(C)C (centres undefined) | – | inactive
22 | CCc1cccc2c(CCO)c[nH]c12 | 1.36% | –
23 | Clc1ccc2c(c1)Nc1ccccc1S2 | – | inactive
24 | CN1C(=O)c2ccccc2C1=O | -7.13% | –
25 | CC(=O)N(CC(=O)N(C)C)c1ccccc1 | 1.94% | –
26 | CC(=O)OC[C@H]1O[C@@H](OC(C)=O)[C@H](OC(C)=O)[C@@H]1OC(C)=O | – | inactive
27 | C/C(=C1\CCOC(=O)S1)N(C=O)Cc1cnc(C)nc1N | 0.237% | –
28 | Cc1cc(=O)oc2cc(O[C@@H]3SC[C@@H](O)[C@H](O)[C@H]3O)ccc12 | – | inactive
29 | Fc1ccc(C(c2ccc(F)cc2)N2CCNCC2)cc1 | -2.81% | –
30 | NC(=O)NS(=O)(=O)c1ccc(Cl)cc1 | -2.72% | –
31 | NC(=O)COCCN1CCN(C(c2ccccc2)c2ccc(Cl)cc2)CC1 (centres undefined) | – | inactive
32 | CC1(C)O[C@@H]2C[C@H]3[C@@H]4CCC5=CC(=O)C=C[C@]5(C)[C@@]4(F)[C@@H](O)C[C@]3(C)[C@]2(C(=O)CO)O1 | -1.75% | –
33 | COC(=O)c1ccc(NC(C)=O)cc1OC | -16.1% | –
34 | O=C(O)CCCC[C@@H]1SC[C@@H]2NC(=O)N[C@@H]21 | 1.46% | –
35 | O=C(O)CCC(=O)OC[C@@H](NC(=O)C(Cl)Cl)[C@H](O)c1ccc([N+](=O)[O-])cc1 | -0.147% | –
36 | C[C@H]1C[C@H](O)c2ccsc2S1(=O)=O | 1.66% | –
37 | [O-][n+]1cccc(/C(Cl)=N/OC[C@@H](O)CN2CCCCC2)c1 | 0.672% | –
38 | CCOC(=O)c1ccc(OCCN2C[C@H](O)[C@@H](O)[C@H](O)[C@H]2CO)cc1 | -0.529% | –
39 | CCCCOC(=O)CCCCCCCCC(=O)OCCCC | – | inactive
